# Screening data as filed in PubChem.
# PLK1 PBD block = blocks phosphopeptide binding to human PLK1 polo-box domain; P53350; Potency, µM, usual class: inhibitors; Plk1 PBD binding of FITC phosphopeptide, fluorescence polarization; AID 720504; hit rate 2.8% among 360,000; note: series mostly up to about 57 µM; nearly all actives have a fitted effect of over 65% in size
# PI5P4K alpha inh = blocks human PI5P4K alpha kinase activity. P48426. PI5P4Kalpha enzyme, ADP-Glo luminescence, 60 min; hits give low values. max response, %. hit rate 1.2% among 330,000; active = max response of -50% or lower; inconclusive = between -30% and -50%; inactive = -30% or higher; note: value at the top dose of about 77 µM
#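 Luminescence from ADP-Glo served as readout of PI5P4Kalpha activity in a qHTS format. Reaction: enzyme, substrate, compound, ATP at 5 microM final, 60 min at RT.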
# BAZ2B block = blocks human BAZ2B | Q9UIF8 | AlphaScreen BAZ2B-H3K14Ac peptide displacement | Potency, µM (doses to about 114 µM), usual class: inhibitors | hit rate 4.4% among 360,000; note: nearly all actives have a fitted effect of over 60% in size
#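 Inhibition is scored as reduced AlphaScreen emission. The BAZ2B/b-H3(5-23)K14Ac complex (50 nM each) in PBS pH 7.4, 0.01% Tween-20 meets compound (up to 110 uM) for 30 min at RT before bead addition.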
# G9a block = inhibitors of human histone lysine methyltransferase G9a. hit rate 8.8% among 350,000. G9a H3K9 monomethylation, AlphaScreen, 2 h. Q96KQ7. Potency, µM (top dose mostly 102 µM), actives largely listed as inhibitors; note: nearly all actives have a fitted effect of over 75% in size
#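 AlphaScreen read-out: biotin-H3K9 peptide (500 nM) methylation by 20 nM enzyme with 20 uM SAM, 2 h at room temperature after 15 min compound preincubation; anti-monomethyl H3K9 antibody plus donor/acceptor beads, 10 min dark.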
# HP1b chromo inh = blocks HP1-beta chromodomain binding to methylated histone tails; AID 540317; P83916; hit rate 0.56% among 390,000; AlphaScreen HP1-beta / biotin-H3K9me3 peptide binding; Potency, µM (highest dose often 114 µM), hits mostly inhibitors; note: nearly all actives have a fitted effect of over 70% in size
#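 Compound inhibition of the preformed complex between 50 nM HP1-beta and 50 nM biotinylated H3K9me3 peptide was read by AlphaScreen. Buffer was PBS pH 7.4 with 0.01% Tween-20. Incubations ran 30 min at room temperature, with 10 ug/mL donor/acceptor beads.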
# JMJD2A Tudor inh = JMJD2A Tudor domain (human) inhibition; O75164; Potency, µM (top dose mostly 114 µM), most hits filed as inhibitors; AlphaScreen JMJD2A-Tudor / H3K4me3 peptide binding; AID 504339; hit rate 4.4% among 390,000; note: nearly all actives have a fitted effect of over 50% in size
# A number is an active result; 0 = inactive; ? = inconclusive; - = no result given; [ ] = dose if it differs, or a comment. Rows were chosen to be rich in hits. Some 12% of all compounds tested hit in one or more screens of this group. Unless noted, calls come from the whole dose curve; as a rule, active = well fitted curve in the direction sought with a large enough effect; inconclusive = small, poorly fitted or top-dose-only effect, or another doubt; inactive = no such curve, though single readings can be large; an effect the other way counts as inactive or inconclusive.
SMILES,PLK1 PBD block,PI5P4K alpha inh,BAZ2B block,G9a block,HP1b chromo inh,JMJD2A Tudor inh
CCc1ccc(-n2c(O)c(/C=N/NC(=O)c3ccncc3)c(=O)[nH]c2=O)cc1,0,0,56µM,0,0,?
Cn1cc(P(=S)(c2ccccc2)c2ccccc2)c2ccccc21,-,-,-,-,-,0
C=CCn1cc(C=C2C(=O)N(C)C(=O)N(C)C2=O)c2ccccc21,0,0,0,0,0,0
Cn1c(O)c(C(c2ccccn2)c2c(O)n(C)c(=S)[nH]c2=O)c(=O)[nH]c1=S,0,0,50µM,0[0.0925 µM],0,79µM
O=C1CC(c2ccc(C(F)(F)F)cc2)c2c(c3ccccc3oc2=O)O1 (stereo unspecified),-,-,0,0,0,0
O=c1[nH]c(=O)n(-c2ccccc2F)c(O)c1/C=C1\C=Nc2ccccc21,4.2µM,0,?,?,0,0
Cn1c(O)c(/C=N/N2CCOCC2)c(=O)n(-c2ccccc2)c1=S,0,0,0,0,0,0
CCOC(=O)N(c1ccccc1)P1(=S)OCC(C)O1 (stereo unspecified),0,-,0,0,0,0
COC(=O)C1=C(c2ccc(OCc3ccccc3)cc2)C[C@@H]2CC[C@H]1N2C(=O)NCc1ccc(F)cc1,0,0,-,-,-,-
O=C(OCC(=O)N1CCOCC1)c1ccc[nH]c1=O,0,0,-,20µM,0,18µM
Clc1ccc(Sc2oc(/C=N/n3cnnc3)cc2Br)cc1,0,0,0,0,0,89µM
O=c1[nH]c(=O)n(CC2CCCO2)c(O)c1/C=C1\C=Nc2ccccc21 (stereo unspecified),27µM,0,0,1.3µM,0,0
CC1CC(C)C(=O)[C@H](C(O)CC2CC(=O)NC(=O)C2)C1 (stereo partly specified),-,-,-,0[2.33 µM],-,-
N#CC(=Cc1ccc(O)c(O)c1)C(N)=S,-,-,-,5µM,-,-
CN(C)C(=O)Oc1cccc2c(OC(=O)N(C)C)cccc12,0,0,0,?,0,0
O=C1NC(=O)C2(Cc3ccccc3N3CCCC32)C(=O)N1c1cccc(Cl)c1 (stereo unspecified),0,?,0,31.6µM,0,0
Fc1ccc(C(OCCN2CCN(CCCc3ccccc3)CC2)c2ccc(F)cc2)cc1,-,-,-,?,0,50µM
CN1CCN(c2ncc3ncc(=O)n(C)c3n2)CC1,-,-,-,0[0.501 µM],-,-
COc1ccc(NP2(=O)OCC(C)(N)CO2)cc1 (stereo unspecified),0,0,-,-,0,0
O=C1CCCCC1CN1CCCCC1 (stereo unspecified),-,-,-,0[12.7 µM],-,-
CCOc1ccccc1NC(=O)c1sc2nc3c(cc2c1N)CN(Cc1ccccc1)CC3,-,-,0,?,0,0
[O]=[Sb]([OH])([OH])[c]1ccccc1,-,-,-,-,0,0
Cc1[nH]n(-c2ccccc2)c(=O)c1C(c1ccc([N+](=O)[O-])cc1)c1c(C)[nH]n(-c2ccccc2)c1=O,7.52µM,0,39.8µM,11.2µM,35.5µM,17.8µM
O=C1NC(=O)C(=CN2CCc3ccccc32)C(=O)N1,0,0,0,13µM,0,0
CC(CO)NC(=O)C1C=C2c3cccc4[nH]cc(c34)CC2N(C)C1 (stereo unspecified),-,-,-,16µM,-,-
SMILES,PLK1 PBD block,PI5P4K alpha inh,BAZ2B block,G9a block,HP1b chromo inh,JMJD2A Tudor inh
O=c1[nH]c(=O)n(CCC2=CCCCC2)c(O)c1/C=N/Nc1cccc2ccccc12,34µM,-65,?,1.8µM,32µM,0[11.4 µM]
COc1cccc(-n2c(=S)[nH]c3ccccc3c2=O)c1,0,0,0,0,0,0
CC[N+](C)(CC)CCCCOc1ccc2c(c1)C(=O)c1cc(OCCCC[N+](C)(CC)CC)ccc1-2,10.6µM,0,?,31.6µM,?,22.4µM
COc1ccc(N2CCN(C(=O)c3cc(=O)[nH]c4ccccc34)CC2)cc1,26.7µM,0,?,?,0,0[11.4 µM]
O=[N+]([O-])c1ccc(CN2CCN(c3ccc(Cl)cc3)CC2)o1,0,0,45µM,-,?,18µM
Cc1ccnc(-n2c(C)nc3ccccc3c2=O)c1,27µM,0,0,0,?,?
